Results published in PubChem BioAssay AID1902 (Broad Institute, 2009).
Hit rate of the full screen: of about 3,200 compounds, about 2,900 (91%) were called active.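 How the source made its calls: active means EC50 no more than a set limit of log units above the highest dose; inactive means the rest.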 The set was probably picked from earlier hits. The list shows a part of the results. Potency and affinity values are given separately.

Assay: S. pyogenes SKKanGAS kanamycin growth inhibitors – SKKanGAS strain, luminescence, dose confirmation, streptokinase promoter inhibitor project, dose response (AID 1902);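 further: lower survival reflects blocked streptokinase promoter driving kanamycin resistance gene; 0% = DMSO median and -100% = tetracycline positive control median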
Details: kanamycin survival, BacTiterGlo, 6 h; at 15 µM (top of the series)

Structure (SMILES)	activity change, negative = inhibition
N#C/C(=C\c1ccc(/C=C(/C#N)c2nn(CCO)c(N)c2C#N)cc1)c1nn(CCO)c(N)c1C#N	-60.6% (active)
